Drawing on PubChem BioAssay AID2313 (Broad Institute, 2010), this text covers inhibition for 44 molecules.

Hit rate of the full screen: of about 22,000 compounds, about 460 (2.1%) were called active. Another 2% or so got no clear call; they are omitted.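 Rule for the calls: active = mean inhibition across valid replicates above about 65% (limit read from the data); inconclusive = mean under the limit, yet half or more replicates past it; inactive = the rest.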 What follows is part of a selection rich in actives, with near analogues and random picks from the rest.

The assay in a line: Shh-driven Gli reporter inhibition – luminescence, Shh-LIGHT2 cells, Gli-luciferase, primary screen (AID 2313).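 Note: pathway switched on by Shh-conditioned medium diluted 1 in 25 in low serum.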 To be noted: 30 h, active compounds read high.
What is called inhibition is the drop in the measured response relative to a control, in per cent. Take `C[C@H]1CN([C@@H](C)CO)C(=O)Cc2cc(N(C)C)ccc2O[C@@H]1CN(C)Cc1ccc(-c2ccccc2)cc1`: the inhibition is 33.2% (inactive).
For the molecule `C[C@@H]1CN([C@@H](C)CO)C(=O)Cc2cc(NC(=O)Nc3ccc4c(c3)OCO4)ccc2O[C@@H]1CN(C)S(=O)(=O)c1ccc(Cl)cc1`, the inhibition was 38.3% (inactive).
Turning to `C[C@@H]1CN([C@H](C)CO)C(=O)c2cccc(NS(=O)(=O)c3ccc(F)cc3)c2O[C@H]1CN(C)Cc1ccc(Oc2ccccc2)cc1`, the inhibition is 23.1% (inactive).
On to `COc1ccc(S(=O)(=O)N(C)C[C@H]2Oc3ccc(NC(=O)C4CC4)cc3CC(=O)N([C@@H](C)CO)C[C@@H]2C)cc1`, for which the inhibition was -32.4% (inactive).
For `O=C(OC1=CC(=O)c2cccc3cccc1c23)c1ccccc1`, the inhibition is -20.2% (inactive).
On to `O=C(O)CCC(=O)N(Cc1ccccc1)Cc1cn(-c2ccccc2)nc1-c1cccnc1`, for which the inhibition was -8.01% (inactive).
Consider `COc1ccc(NC(=O)Nc2cccc3c2O[C@@H](CN(C)S(=O)(=O)c2ccc(C)cc2)[C@H](C)CN([C@@H](C)CO)C3=O)cc1`, for which the inhibition is 26% (inactive).
As for `C[C@@H]1CN([C@H](C)CO)C(=O)c2cccc(NC(=O)Nc3cccc4ccccc34)c2O[C@@H]1CN(C)Cc1ccccc1`, the figure is 0.787% (inactive); as for `CC(C)NC(=O)N(C)C[C@H]1Oc2c(NS(=O)(=O)c3ccc(Cl)cc3)cccc2C(=O)N([C@@H](C)CO)C[C@H]1C`, 3.77% (inactive); as for `COc1ccc(S(=O)(=O)Nc2cccc3c2O[C@@H](CN(C)C(=O)Nc2ccccc2)[C@@H](C)CN([C@H](C)CO)C3=O)cc1`, 2.98% (inactive).
Take `NC(=S)c1cnn2c(C(F)(F)F)cc(C(F)(F)F)nc12`: the inhibition is -19.5% (inactive).
Under `C[C@@H]1CN([C@H](C)CO)C(=O)c2cc(NS(=O)(=O)c3ccc(F)cc3)ccc2O[C@H]1CN(C)C(=O)Nc1cccc2ccccc12` stands -17% (inactive); under `CC(C)NC(=O)Nc1ccc2c(c1)C(=O)N([C@H](C)CO)C[C@H](C)[C@@H](CN(C)CC1CCCCC1)OCCCC[C@@H](C)O2`, -21.5% (inactive).
In the case of `C[C@H](CO)N1C[C@H](C)[C@H](CN(C)S(=O)(=O)c2cccs2)Oc2ccc(NC(=O)Nc3ccccc3)cc2C1=O`, the inhibition was -3.56% (inactive).
For the molecule `O=C(O)c1ccc(NS(=O)(=O)c2ccc3c4c(cccc24)C(=O)N3)cc1`, the inhibition is -9.19% (inactive).
Under `S=c1nc2c(cnn2-c2ccccc2)c(Nc2ccccc2)[nH]1` stands -7.49% (inactive); under `Cc1noc(C)c1NC(=O)Nc1cccc2c1O[C@@H](CN(C)C(=O)Nc1ccc(C(F)(F)F)cc1)[C@@H](C)CN([C@@H](C)CO)C2=O`, 1.09% (inactive); under `COc1ccc(NC(=O)Nc2cccc3c2O[C@H](CN(C)Cc2ccc(Cl)c(Cl)c2)[C@H](C)CN([C@@H](C)CO)C3=O)cc1`, 51.9% (inactive).
For the molecule `CCCN(C)C[C@@H]1OCCCC[C@@H](C)Oc2ccc(NS(=O)(=O)c3c(C)noc3C)cc2C(=O)N([C@H](C)CO)C[C@@H]1C`, the inhibition is 35.2% (inactive).
With `C[C@@H]1CN([C@@H](C)CO)C(=O)c2cc(NC(=O)c3ccncc3)ccc2O[C@H]1CN(C)Cc1ccc(C(=O)O)cc1`, the inhibition is 13.9% (inactive).
`COc1ccc(S(=O)(=O)Nc2cccc3c2O[C@H](CN(C)C(=O)NC(C)C)[C@H](C)CN([C@H](C)CO)C3=O)cc1`: the inhibition is 4.9% (inactive).
As for `COc1cc([C@H]2OC[C@H]3[C@@H]2CO[C@@H]3c2cc(OC)c(O[C@@H]3O[C@H](CO)[C@@H](O)[C@H](O)[C@H]3O)c(OC)c2)cc(OC)c1O`, the inhibition was 2.06% (inactive).
Regarding `COc1ccc(NC(=O)Nc2ccc3c(c2)CC(=O)N([C@@H](C)CO)C[C@@H](C)[C@@H](CN(C)Cc2ccc(Cl)c(Cl)c2)O3)cc1`, the inhibition is 38.8% (inactive).
`COc1ccc(S(=O)(=O)Nc2ccc3c(c2)CC(=O)N([C@H](C)CO)C[C@H](C)[C@H](CN(C)CC2CC2)O3)cc1`: the inhibition is -6.58% (inactive).
As to `C[C@H]1CN([C@@H](C)CO)C(=O)Cc2cc(NC(=O)Cc3ccccc3)ccc2O[C@@H]1CN(C)S(=O)(=O)c1ccc(Cl)cc1`, the inhibition is 22.7% (inactive).
Under `O=C(Cn1c(=O)n(-c2ccccc2)c(=O)c2cc(-c3ccccc3)sc21)c1cccs1` stands -31.1% (inactive); under `Cc1ccc(S(=O)(=O)Nc2ccc3c(c2)C(=O)N([C@H](C)CO)C[C@@H](C)[C@H](CN(C)Cc2ccccc2)O3)cc1`, 15.5% (inactive).
As for `CC(C)(O)C1=CCC23COC(C2)C(O)(C(=O)O)CCC13` (centres undefined), the inhibition is 12.8% (inactive).
For `C[C@@H]1CN([C@H](C)CO)C(=O)c2cccc(NC(=O)Nc3ccc4c(c3)OCO4)c2O[C@H]1CN(C)C(=O)Nc1ccc(F)cc1`, the inhibition is -8.45% (inactive).
As for `C[C@@H]1CN([C@H](C)CO)C(=O)c2cccc(NS(=O)(=O)c3ccc(Cl)cc3)c2O[C@@H]1CN(C)Cc1ccc(Oc2ccccc2)cc1`, the inhibition is 23.8% (inactive).
Take `Cc1ccc(NC(=O)c2cccc(N(C)C)c2)cc1NC(=O)c1ccc(O)cc1`: the inhibition was 83.8% (active).
Take `COCc1nc2c([nH]1)C(c1ccccc1COc1ccc(Cl)cc1)C(C#N)=C(N)O2` (centres undefined): the inhibition was -16.6% (inactive).
Turning to `C[C@H](CO)N1C[C@H](C)[C@H](CN(C)CC2CCCCC2)Oc2ccc(NC(=O)C3CCCCC3)cc2C1=O`, the inhibition is 21.2% (inactive).
Under `C=C1C2=CC(=O)O[C@@H](c3ccoc3)[C@]2(C)CCC1[C@@]1(C)C=CC(=O)C(C)(C)[C@@H]1CC(=O)OC` (some centres undefined) stands -0.584% (inactive); under `C[C@@H]1CN([C@H](C)CO)C(=O)c2cccc(NS(=O)(=O)c3cn(C)cn3)c2O[C@H]1CN(C)Cc1ccc(C(=O)O)cc1`, 24.8% (inactive); under `Cc1noc(C)c1S(=O)(=O)Nc1ccc2c(c1)CC(=O)N([C@H](C)CO)C[C@@H](C)[C@@H](CN(C)Cc1ccncc1)O2`, 48% (inactive).
As for `COc1ccc(S(=O)(=O)Nc2ccc3c(c2)CC(=O)N([C@H](C)CO)C[C@@H](C)[C@@H](CN(C)S(=O)(=O)c2ccc(F)cc2)O3)cc1`, the figure is -24.3% (inactive); as for `C[C@@H]1CN([C@@H](C)CO)C(=O)c2cccc(NC(=O)c3cnccn3)c2O[C@H]1CN(C)S(=O)(=O)c1cccs1`, 36.2% (inactive).
With `COc1ccc(NC(=O)N(C)C[C@@H]2Oc3c(NC(=O)NC4CCCCC4)cccc3C(=O)N([C@H](C)CO)C[C@H]2C)cc1`, the inhibition was -15.5% (inactive).
In the case of `Cc1ccc(S(=O)(=O)Nc2ccc3c(c2)C(=O)N([C@@H](C)CO)C[C@H](C)[C@@H](CN(C)CC2CC2)O3)cc1`, the inhibition is 11.4% (inactive).
As for `Cc1ccc(NC(=O)C2C3C=CC(C3)C2C(=O)O)cc1` (centres undefined), the inhibition is -27.3% (inactive).
Regarding `O=C(Oc1ccc(Cl)cc1)c1csc(C2COc3ccccc3O2)n1` (centres undefined), the inhibition was -8.84% (inactive).
Under `CCC(=O)O[C@]1(C(=O)CCl)[C@@H](C)CC2C3CCC4=CC(=O)C=C[C@]4(C)[C@@]3(F)[C@@H](O)C[C@@]21C` (some centres undefined) stands 79.4% (active); under `C[C@@H]1O[C@@H](Oc2cc(O)c3c(=O)c(O[C@@H]4O[C@@H](C)[C@H](O)[C@@H](O)[C@H]4O)c(-c4ccc(O)cc4)oc3c2)[C@H](O)[C@H](O)[C@H]1O`, -11.3% (inactive).
